# Assay results reported in PMC5540273 (PLoS ONE, 2017).
# Key:
# Settings in all cases: concentration: 1 μM, replicates: in singlicate; n = 1
# [1] = system: T1, RSK4(Kin.Dom.1-N-terminal)
# T1 construct: gene RPS6KA6
# [2] = system: T2, RSK4(Kin.Dom.2-C-terminal)
# T2 construct: gene RPS6KA6
# [3] = system: S6K1
# [4] = system: SBK1
# [5] = system: SGK2
# [6] = system: SGK3
# [7] = system: SGK
# [8] = system: SIK2
# [9] = system: SIK
# [10] = system: SLK
# [11] = system: T3, SNARK
# T3 construct: gene NUAK2
# [12] = system: SNRK
# [13] = system: SRC
# [14] = system: SRMS
# [15] = system: SRPK1
# [16] = system: SRPK2
# [17] = system: SRPK3
# [18] = system: STK16
# [19] = system: STK33
# [20] = system: STK35
# 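Also: KINOMEscan kinase panel screen.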
SMILES,%Inh [1] [%],%Inh [2] [%],%Inh [3] [%],%Inh [4] [%],%Inh [5] [%],%Inh [6] [%],%Inh [7] [%],%Inh [8] [%],%Inh [9] [%],%Inh [10] [%],%Inh [11] [%],%Inh [12] [%],%Inh [13] [%],%Inh [14] [%],%Inh [15] [%],%Inh [16] [%],%Inh [17] [%],%Inh [18] [%],%Inh [19] [%],%Inh [20] [%]
Oc1cc(Nc2ccnc3cc(I)ccc23)ccc1F [GW552771],7,87,35,8,2,1,19,57,29,16,0,0,67,0,21,0,9,0,0,5
CCn1c(-c2nonc2N)nc2c(C#CC(C)(C)O)ncc(OCCCCN)c21.O=C(O)C(F)(F)F.O=C(O)C(F)(F)F [GSK507274],2,7,1,44,12,2,0,5,2,1,94.7,19,0,0,0,42,18,0,0,0
c1ccc(-c2cnc3nccnn23)cc1 [AH20685],0,0,10,5,0,0,0,0,0,11,0,0,0,0,20,0,0,0,0,0
Cc1cccc(Nc2nc(N[C@H]3CCNC3)ncc2C(N)=O)c1.Cl [GSK2197149],30,23,5,42,12,0,0,30,35,30,34,0,85,0,72,0,76,12,40,1
c1ccc(-c2n[nH]cc2Nc2ccnc3ccccc23)nc1 [GW694077],1,6,33,25,61,47,89,0,0,0,27,0,0,0,69,46,90,15,6,0
Nc1n[nH]c2cnc(-c3ccccc3)cc12 [SB-642124],19,15,10,22,31,74,74,2,0,0,60,0,0,0,22,3,24,45,31,0
COc1cccc(C2=C(Nc3ccc(Cl)c(C(=O)O)c3)C(=O)NC2=O)c1 [SB-390769],100,0,2,99.9,19,100,0,0,0,16,100,100,0,100,13,0,17,8,0,0
Cc1ccc(S(=O)(=O)Nc2ccc(Nc3nccc(Nc4cccc5[nH]ncc45)n3)cc2)cc1 [GSK581271],0,0,14,26,9,0,0,67,36,0,0,0,64,0,51,5,9,43,0,55
COc1ccc(Nc2nccc(N3CCC(NC(=O)Nc4cccc(OC)c4)C3)n2)cc1 (centres unmarked) [GSK1379742],0,24,0,0,0,0,3,0,0,17,0,0,5,0,12,0,0,0,0,2
CC(=O)Nc1nc2cnc(Nc3cc(NC(=O)c4cccc(C5(C#N)CC5)c4Cl)ccc3C)nc2s1,0,18,14,0,0,0,0,6,29,23,0,0,45,0,39,5,0,11,0,0
